# Pol kappa inh: inhibitors of human DNA polymerase kappa | Q9UBT6 | purified Pol kappa, fluorescent DNA synthesis assay, 10 min | Potency, µM (top dose mostly 107 µM), without a hit: at the top dose activity, negative = inhibition, usual class: inhibitors | hit rate 0.53% among 400,000; note: % is set by controls: 0 for no effect and ±100 for the full control effect
#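 Kinetic fluorescence readout at 0 and 10 min followed reaction start with substrate at 50 nM final. Beforehand, enzyme (10 nM Pol kappa) stood 15 min with compound at room temperature; buffer-only wells were negative controls.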
# Pol eta inh: DNA polymerase eta (human) inhibition; AID 588591; Q9Y253; hit rate 1.2% among 390,000; Potency, µM (top dose mostly 114 µM), for the others: at the top dose activity change, negative = inhibition, actives largely listed as inhibitors; recombinant Pol eta, fluorescent DNA replication assay; note: % is set by controls: 0 for no effect and ±100 for the full control effect
#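 Pol eta (10 nM) was preincubated with compounds for 15 min at room temperature, after which fluorescent replication substrate (50 nM final) was added to start the reaction. Fluorescence was read kinetically at 0 and 10 min.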
# POLB inh: inhibitors of human DNA polymerase beta | Pol beta primer extension/strand displacement, fluorescence kinetic | Potency, µM (titrated, usually from 114 µM), for the others: at the top dose activity change, negative = inhibition, actives largely listed as inhibitors | hit rate 1.3% among 340,000 | AID 485314; note: % is set by controls: 0 for no effect and ±100 for the full control effect
#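 Human Pol beta at 10 nM; strand-displacement substrate 50 nM final. Compound exposure 15 min at room temperature before start, reaction 10 min at room temperature.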
# TDP1 block: TDP1 (human) enzyme inhibition; Q9NUW8; recombinant TDP1, AlphaScreen DNA substrate cleavage; Potency, µM (highest dose often 130 µM), without a hit: at the top dose activity change, negative = inhibition, usual class: inhibitors; hit rate 0.28% among 350,000; note: % is set by controls: 0 for no effect and ±100 for the full control effect; nearly all actives have a fitted effect of over 40% in size
#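 E. coli-derived human Tdp1, 1 nM final. Cpd preinc 15 min RT; substrate 15 nM final, 5 min RT; AS bead mix 10 ug/ml final, 10 min RT. Signal loss = tyrosine-FITC cleavage. No-enzyme wells = max signal.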
# Pol iota inh: inhibitors of human DNA polymerase iota; Q9UNA4; Pol iota fluorescent replication assay, 10 min; Potency, µM (doses to about 115 µM), inactives show at the top dose activity, negative = inhibition, most hits filed as inhibitors; hit rate 1% among 390,000
# Target sequence (Q9UNA4 whole entry, looked up): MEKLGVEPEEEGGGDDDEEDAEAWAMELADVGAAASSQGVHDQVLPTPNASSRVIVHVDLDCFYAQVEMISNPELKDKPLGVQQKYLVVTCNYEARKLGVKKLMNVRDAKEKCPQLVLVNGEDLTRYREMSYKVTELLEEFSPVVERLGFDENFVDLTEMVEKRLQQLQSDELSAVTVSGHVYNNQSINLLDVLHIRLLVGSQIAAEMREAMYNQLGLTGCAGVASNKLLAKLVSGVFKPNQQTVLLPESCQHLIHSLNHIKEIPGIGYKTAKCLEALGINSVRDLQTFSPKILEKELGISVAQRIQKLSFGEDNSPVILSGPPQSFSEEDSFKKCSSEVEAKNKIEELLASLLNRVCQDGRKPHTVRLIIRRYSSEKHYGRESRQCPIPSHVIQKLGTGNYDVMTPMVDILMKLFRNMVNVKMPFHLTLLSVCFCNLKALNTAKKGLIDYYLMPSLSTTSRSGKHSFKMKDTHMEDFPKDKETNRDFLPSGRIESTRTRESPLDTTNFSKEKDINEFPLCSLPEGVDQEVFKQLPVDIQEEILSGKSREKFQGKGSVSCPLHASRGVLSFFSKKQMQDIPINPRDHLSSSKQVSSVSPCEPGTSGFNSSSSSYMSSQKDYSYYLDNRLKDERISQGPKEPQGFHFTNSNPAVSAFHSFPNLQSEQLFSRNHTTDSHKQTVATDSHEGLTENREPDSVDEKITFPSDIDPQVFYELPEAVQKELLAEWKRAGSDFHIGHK
#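 Fluorescent replication assay read twice, at 0 min and 10 min after adding 50 nM (final) substrate. Enzyme (10 nM) and compounds were first incubated 15 min at room temperature; enzyme-free buffer wells were negative controls.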
# Active calls of the source: *; u = inconclusive; x = not tested or not shown; [ ] = dose if it differs, or a comment. Hits are enriched below; roughly 2.4% of the tested compounds scored in any of these assays. Calls come from the whole dose curve; as a rule, active = well fitted curve in the direction sought with a large enough effect; inconclusive = small, poorly fitted or top-dose-only effect, or another doubt; inactive = no such curve, though single readings can be large; an effect the other way counts as inactive or inconclusive. Potency is the fitted concentration of half-maximal effect.
SMILES,Pol kappa inh,Pol eta inh,POLB inh,TDP1 block,Pol iota inh
Cc1cccc(N2CCn3c2nc2c3c(=O)n(CCc3ccccc3)c(=O)n2C)c1,-16%,-23%,40µM*,5%,19%
CCOC(=O)C1CCN(S(=O)(=O)c2ccc3c(c2)CC(=O)N3C)CC1,-12%,u,-3%,-8%,14µM*
CC(=O)N(c1ccc2oc(=O)sc2c1)S(=O)(=O)c1ccc(C(=O)O)cc1,u,35µM*,-16%,6%,3.5µM*
CC1C/C(=N\NC(N)=S)c2cc(Cl)ccc2S1 (centres undefined),-8%,-9%,6%,x,79µM*
O=C(COc1ccccc1/C=C\c1nc(O)c([N+](=O)[O-])c(=O)[nH]1)Nc1ccccc1,-11%,28µM*,-3%,0%,u
COc1ccc(C(=O)NCC(=O)OCc2cc(=O)n3nc(C4CCCCC4)sc3n2)cc1,-3%,-13%,9%,6%,15%
COc1ccc(CC(=O)N2CCCc3ccccc32)cc1OC,-13%,-5%,-17%,1%,89µM*
O=C(N/N=C/c1ccc(Cl)cc1Cl)c1ccc2nc[nH]c2c1,-11%,-13%,16µM*,0%,-29%
Cc1ccc(S(=O)(=O)N2CCCCC2)cc1NC(=O)CCc1nc2ccccc2c(=O)[nH]1,-8%,28µM*,x,x,u
C#CCOCCOCCOCCNc1nc(N2CCN(C(=O)CCCCCCCCCCNC(=O)[C@H](CCCCN)n3cc(CCO)nn3)CC2)nc(N2CCN(C(=O)CCCCCCCCCCNC(=O)[C@H](CCCCN)n3cc(CCCC(=O)O)nn3)CC2)n1,12%,-21%,x,3%,u
CCN(CC)CCn1nc2c3c(cccc3c1=O)-c1ccccc1-2,-64%,-10%,10µM*,6%,u
CCOC(=O)c1cnc2nc(NCc3ccc(OC)c(OC)c3)[nH]n2c1=O,-3%,20µM*,35µM*,5%,u
Cc1nnc2ccc(-c3ccc(NS(=O)(=O)c4ccccc4F)cc3)nn12,-23%,-4%,x,1%,u
CC(=O)N(C)C1=C(O)c2ccccc2C(=O)C1=O,-15%,-4%,-1%,-6%,28µM*
O=C(COC(=O)c1cc(S(=O)(=O)N2CCOCC2)ccc1Cl)NCc1ccco1,-13%,-14%,x,1%,7%
Cc1ccc(CCNC(=O)CN2C(=O)COc3ccc(S(=O)(=O)N4CCCCCC4)cc32)cc1,3%,-24%,4%,-3%,9%
O=C(O)c1ccc2c(c1)C(=O)N([C@H](Cc1ccc(Cl)cc1)C(=O)O)C2=O,x,x,x,10%,x
N#Cc1ccc(/C=C2/C=Cc3ccccc32)cc1,-9%,x,x,x,32%
CCC(C)NC(=O)Cn1c(=O)n(-c2ccc(C)cc2)c(=O)c2ccccc21 (centres undefined),-4%,3%,-5%,-1%,3%
Nc1c(C(=O)O)sc2nc(-c3ccc(F)cc3)cc(-c3ccccc3)c12,14%,-1%,-17%,1%,15%
Cc1cc(=O)[nH]c(NN=Cc2c(Cl)cccc2Cl)n1,-7%,-13%,x,x,16%
CC(C)Nc1nc2ccccc2c(=O)[nH]1,-1%,-18%,24%,3%,22%
Cc1ccc(Cn2c(CNC(=O)Cc3cccc([N+](=O)[O-])c3)nc3cccnc32)cc1,-3%[60.1 µM],-5%,12%,2%,72%
Cc1noc(C)c1-c1cncnc1NC1CC1,-3%[60.1 µM],x,x,28µM*,x
CNC(=S)N/N=C/c1ccc(-c2cccc(C(=O)O)c2)o1,-24%,-10%,-13%,-9%,48%
SMILES,Pol kappa inh,Pol eta inh,POLB inh,TDP1 block,Pol iota inh
Nc1nc(NCc2cccc(Cl)c2)c2[nH]cnc2n1,-2%,x,x,2%,9%
Cc1cc(C)cc(NC(=O)CCS(=O)(=O)c2cccc3nsnc23)c1,-4%,-24%,-1%,6%,12%
COc1ccc(CNC(=O)CN2C(=O)CCn3nc(-c4ccccc4)cc32)c(OC)c1,1%,-2%,9%,1%,-8%
O=C(OC1Cc2c(O)cc(O)cc2OC1c1cc(O)c(O)c(O)c1-c1c(C2Oc3cc(O)cc(O)c3CC2O)cc(O)c(O)c1O)c1cc(O)c(O)c(O)c1 (centres undefined),0.79µM*,x,x,x,x
NC(=O)CC(NC(=O)c1ccccc1)c1ccc(NCCCN2CCCC2=O)c([N+](=O)[O-])c1 (centres undefined),-6%,4%,79µM*,x,u
Cc1ccc(-c2cc(C(=O)N3CCN(c4ccc(O)cc4)CC3)c3ccccc3n2)cc1,-10%,-16%,x,9%,u
O=C(CSc1nc(O)cc(=O)n1-c1ccccc1)Nc1ccc2c3c(cccc13)CC2,-17%,-29%,35µM*,4%,u
Cc1cccc(C(=O)OCC(=O)NCc2ccco2)c1,u,16µM*,x,x,79µM*
Cc1ccc(Nc2nnc(SCc3cc(=O)n4cc(C)ccc4n3)s2)cc1,-6%,-16%,14%,3%,-6%
Cc1cc(=O)[nH]c(N2CCOCC2)n1,-10%,11%,-29%,3%,-15%
O=C(CCN1C(=O)c2ccccc2C1=O)NCc1ccco1,-7%,u,1%,-12%,50µM*
Nc1nc(=S)c2ncn([C@@H]3O[C@H](CO)[C@@H](O)[C@H]3O)c2[nH]1,8%,-3%,x,x,-4%
O=C(CCc1nc2sc3c(c2c(=O)[nH]1)CCCC3)Nc1ccccc1Cl,u,u,x,x,45µM*
O=S(=O)(O)CC(S)CS (centres undefined),-1%[19.4 µM],x,x,x,x
O=C(/C=C/c1ccco1)NCCc1ccc(F)cc1,-40%,u,25µM*,x,20µM*
Nc1nc(SCC(=O)N2N=C3/C(=C\c4ccco4)CCCC3C2c2ccco2)n[nH]1 (centres undefined),-32%,u,x,x,40µM*
CC(C)c1ccc(OCC(=O)NCc2n[nH]c(=O)c3ccccc23)cc1,-8%,-10%,x,40µM*,32%
C=C1C(=O)O[C@@H]2[C@@H]1CC/C(C)=C\CC[C@@]1(C)O[C@H]21,-6%[12 µM],x,x,14%[21 µM],x
O=C(Cc1cccs1)Nc1ccc(N2CCOCC2)cc1,-26%,25µM*,25µM*,-1%,u
O=C(COC(=O)CNC(=O)c1ccccc1)Nc1cc(C(F)(F)F)ccc1Cl,x,x,x,-1%,x
Cc1cc(C)nc(NS(=O)(=O)c2ccc(N)cc2)n1,u,-15%,30%,5%,u
O=C(N/N=C/c1ccoc1)c1ccccc1,-38%,u,20µM*,x,u
CCc1sc(C(=O)NCCc2ccc(S(N)(=O)=O)cc2)cc1Br,0%,-10%,-1%,2%,89µM*
CCN(CC)c1ccc2c(-c3ccc(S(=O)(=O)O)cc3S(=O)(=O)[O-])c3ccc(=[N+](CC)CC)cc-3oc2c1,u,x,5µM*,x,x

# Screening results from PubChem BioAssay.
